This note sets out measurements from PubChem BioAssay (NCI).

Compounds without any hit were thinned out: in the full panel of roughly 79,000, 15% have a hit. Active and inactive are the calls of the source. Rule as the data show it: active = growth inhibition above about 70%; inactive = the rest.

The nature of this assay: NCI Yeast Anticancer Drug Screen. Data for the rad18 strain (AID 177). The conditions noted are these: S. cerevisiae rad18 mutant growth inhibition; at 3.7 µM; hits give high values. Summed up: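 Inhibition values reflect reduced yeast growth compared with vehicle-treated controls, using a strain engineered with a DNA damage repair defect.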
For `C/C(=N\NC(=S)SCc1ccccc1)c1ccccn1`, the growth inhibition was 53% (inactive). Turning to `CC[C@@]1(O)C(=O)OCc2c1cc1n(c2=O)Cc2cc3c(N)cccc3nc2-1`, the growth inhibition was -11% (inactive). Consider `CN(C)c1ccc(Sc2ccc3nc(N)nc(N)c3c2)cc1`, for which the growth inhibition was -17% (inactive). As for `CC(=O)OCCOCNC(=S)N/N=C(\C)c1cnccn1`, the growth inhibition is -5% (inactive).

Turning to `COc1ccc(C2c3cc4c(cc3OC(C)(O)C2C)OCO4)c(OC)c1` (configuration not stated), the growth inhibition is -2% (inactive). For the compound `COc1cc(C2SCC(=O)N2c2ccc(-c3ccc(-n4c(-c5ccccc5)nc5ccccc5c4=O)cc3)cc2)cc(OC)c1OC` (configuration not stated), the growth inhibition is 0% (inactive). Take `COc1ccc(Br)c(C(=O)Sc2nnnn2-c2cccc(Cl)c2)c1`: the growth inhibition is -10% (inactive). For the compound `O=C(NNc1ccnc2cc(Cl)ccc12)/C(=C\c1ccccc1Cl)NC(=O)c1ccccc1`, the growth inhibition was 10% (inactive). Then `CSC(=S)Nc1cccc(C)n1`, with -15% (inactive); and `O=C(/C=C\c1ccc(Cl)cc1Cl)c1cccs1`, with 6% (inactive); and `COc1ccc(-c2cn(-c3ccc(I)cc3)c3ncnc(N)c23)cc1`, with -9% (inactive).

Turning to `CN(C)c1ccc(C(C#N)=C(C#N)C#N)cc1`, the growth inhibition was 1% (inactive). Regarding `COc1cc(/C=C2\CCc3ccccc3C2=O)cc(OC)c1OC`, the growth inhibition is 8% (inactive). With `CC(C)/C(Cl)=N\OC(=O)Nc1cccc(Cl)c1`, the growth inhibition is -8% (inactive). For `CC1(C)[C@@H]2CC[C@]1(C)[C@H](OC(=O)CSC#N)C2`, the growth inhibition was 14% (inactive).

On to `NNC(=O)CCc1ccc2ccc3ccccc3c2c1`, for which the growth inhibition is 15% (inactive). Regarding `COc1ccc(/C(C)=N/OC(=O)c2c(-c3ccccc3Cl)noc2C)cc1CN1CCOCC1`, the growth inhibition was -14% (inactive).
